# Shown is part of a subset that was picked to be rich in hits.
# TbPYK inhibitor: inhibitors of Trypanosoma brucei pyruvate kinase | Q57TT1 | TbPYK enzyme, Kinase-Glo Plus ATP luminescence, 45 min | Potency, µM (highest dose often 76.8 µM), actives largely listed as inhibitors | actives 0.12% (n = 410,000); further: nearly all actives have a fitted effect of over 50% in size
#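 Enzyme and substrate buffer are dispensed first and compound is pin-transferred. ADP at 130 uM final then starts the reaction, which runs 45 min at room temperature. Detection reagent is added for 10 min before luminescence is imaged.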
# Giardia FBPA inh-1: Giardia lamblia aldolase inhibition. A8B2U2. purified Giardia FBPA. Potency, µM (highest dose often 59.6 µM), usual class: inhibitors. actives 0.71% (n = 290,000); further: nearly all actives have a fitted effect of over 55% in size
# Target sequence (A8B2U2 whole entry, looked up): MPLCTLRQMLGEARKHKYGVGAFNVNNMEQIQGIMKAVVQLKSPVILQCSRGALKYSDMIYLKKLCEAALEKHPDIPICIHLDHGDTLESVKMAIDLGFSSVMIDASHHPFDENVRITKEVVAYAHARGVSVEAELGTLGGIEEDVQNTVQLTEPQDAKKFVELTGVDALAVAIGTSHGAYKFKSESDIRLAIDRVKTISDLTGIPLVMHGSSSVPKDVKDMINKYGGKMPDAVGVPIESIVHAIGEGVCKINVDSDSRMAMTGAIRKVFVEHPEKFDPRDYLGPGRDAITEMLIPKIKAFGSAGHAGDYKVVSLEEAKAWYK
#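 Giardia FBPA (40 nM reagent) was preincubated 10 min at RT with compound (up to 57.5 uM final), then substrate plus GAPDH/TPI/NAD/arsenate coupling system with diaphorase/resazurin was added; resorufin fluorescence (525/598 nm) was read after 20 min.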
# LmPK inhibitor: inhibitors of Leishmania mexicana pyruvate kinase | purified LmPK, Kinase-Glo ATP luminescence, 1 h | Potency, µM (top dose mostly 57.5 µM), most hits filed as inhibitors | actives 0.37% (n = 290,000) | AID 1721
#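 Screened at intermediate enzyme activity to detect both inhibitors and activators: LmPK at 0.1 nM, with a 0.5 nM enzyme column as activation reference. PEP 0.5 mM, ADP 0.1 mM; ATP detected by luminescence after 1 h.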
# Cycloheximide cs: counter-screen for Shiga toxin inhibitors: cycloheximide protein synthesis inhibition. max response, %. AID 2314. actives 12% (n = 300,000). cell reporter, cycloheximide protein synthesis inhibition counterscreen; in the data active means max response mostly above about 13%, no sharp cut-off; inactive means mostly below about 14%; further: read at 38.3 µM for the half of the compounds with a filed dose
# Sm TGR block: S. mansoni TGR enzyme inhibition; purified TGR, DTNB reduction, TNB absorbance 405 nm; Potency, µM (doses to about 114 µM), most hits filed as inhibitors; actives 3% (n = 360,000); AID 485364; further: nearly all actives have a fitted effect of over 60% in size
#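 TGR 20 nM + NADPH 100 uM (dispensed conc.), cpd preinc 15 min RT; start with NADPH (500 uM addition) then DTNB (15 mM addition). Kinetic TNB absorbance, 405 nm filter. Four-parameter Hill fit across titration.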
# Shiga inhibitor: inhibitors of Shiga toxin in Vero cells | AID 2315 | inhibition, % at 38.7 µM | actives 9.2% (n = 290,000) | Vero cells, Shiga toxin protein synthesis inhibition reporter; in the data active means inhibition mostly above about 28%, no sharp cut-off; inactive means mostly below about 43%
# Giardia growth: Giardia lamblia growth inhibition. shares compounds with Giardia FBPA inh-1. Giardia lamblia trophozoite growth inhibition. Potency, µM (highest dose often 57.5 µM), usual class: inhibitors. actives 5% (n = 1,500). AID 2785;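 further: trophozoites exposed to compound for 48 h at 37 °C; nearly all actives have a fitted effect of over 70% in size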
# Mammal cell tox: counter-screen for Giardia aldolase inhibitors: mammalian cell toxicity | shares compounds with Giardia FBPA inh-1 | mammalian cell viability counter-screen, qHTS | Potency, µM (top dose mostly 57.5 µM), hits mostly inhibitors | actives 4% (n = 1,500);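 further: Chinese hamster ovary cells used as mammalian cytotoxicity surrogate; viability measured as cellular ATP by luminescence; compound exposure lasted 48 h before reading; nearly all actives have a fitted effect of over 60% in size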
# Giardia FBPA inh-2: confirmation of Giardia fructose-bisphosphate aldolase inhibitors; shares compounds with Giardia FBPA inh-1; purified Giardia aldolase enzyme activity, qHTS; Potency, µM (titrated, usually from 57.5 µM), hits mostly inhibitors; actives 5% (n = 1,500); AID 2787; further: nearly all actives have a fitted effect of over 45% in size
# Rabbit aldolase: rabbit FBP aldolase inhibition by Giardia aldolase hits | shares compounds with Giardia FBPA inh-1 | Rabbit muscle FBPA enzyme inhibition, selectivity counter-screen | Potency, µM (series often up to 57.5 µM), most hits filed as inhibitors | actives 4% (n = 1,500) | AID 2794; further: nearly all actives have a fitted effect of over 60% in size
# Target sequence (P00883 whole entry, looked up): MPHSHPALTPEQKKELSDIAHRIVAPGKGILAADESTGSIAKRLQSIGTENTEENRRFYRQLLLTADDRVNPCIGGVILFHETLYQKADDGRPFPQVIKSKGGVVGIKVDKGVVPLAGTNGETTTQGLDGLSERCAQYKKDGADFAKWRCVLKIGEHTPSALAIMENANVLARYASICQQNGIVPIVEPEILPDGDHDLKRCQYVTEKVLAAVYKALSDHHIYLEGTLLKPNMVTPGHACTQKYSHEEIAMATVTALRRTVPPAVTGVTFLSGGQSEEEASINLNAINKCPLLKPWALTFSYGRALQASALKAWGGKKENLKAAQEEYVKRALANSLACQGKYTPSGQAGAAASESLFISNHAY
# GAPDH coupling: counter-screen for Giardia aldolase inhibitors: GAPDH coupling enzyme | shares compounds with Giardia FBPA inh-1 | GAPDH coupling enzyme counterscreen, biochemical, qHTS | Potency, µM (titrated, usually from 57.5 µM), most hits filed as inhibitors | actives 6% (n = 1,500) | AID 2795; further: nearly all actives have a fitted effect of over 55% in size
# A number is an active result; n = inactive; u = inconclusive; x = not tested or not shown; [ ] = dose if it differs, or a comment. Unless noted, the call rests on the fitted dose curve; in most records, active means well fitted curve in the direction sought with a large enough effect; inconclusive means small, poorly fitted or top-dose-only effect, or another doubt; inactive means no such curve, though single readings can be large; an effect the other way counts as inactive or inconclusive.
SMILES,TbPYK inhibitor,Giardia FBPA inh-1,LmPK inhibitor,Cycloheximide cs,Sm TGR block,Shiga inhibitor,Giardia growth,Mammal cell tox,Giardia FBPA inh-2,Rabbit aldolase,GAPDH coupling
O=C(CSc1nnc(C2CC2)n1-c1ccccc1)NCc1ccco1,n,n,n,n,u,n,x,x,x,x,x
CCOc1ccc(-n2c(C)nc3cc(C(=O)NC4CCCC4)ccc32)cc1,n,x,x,x,n,x,x,x,x,x,x
CCc1ccc(NC(=O)C(=O)NCC(c2ccc3c(c2)OCO3)N2CCOCC2)cc1 (stereo not drawn),n,x,x,x,n,x,x,x,x,x,x
CCN(CC(=O)NCc1ccccc1Cl)CC(=O)Nc1c(F)cccc1F,n,18µM,n,n,n,n,n,n,n,n,n
CNC(=S)NNS(=O)(=O)c1ccc(OC)cc1OC,n,20µM,n,n,n,n,n,n,n,n,n
CC(=O)Nc1cccc(-c2nc3ccccc3[nH]2)c1,n,n,n,n,n,n,x,x,x,x,x
O=C1CSC(=S)N1N1C(=O)c2cccc([N+](=O)[O-])c2C1=O,x,18µM,u,n,u,n,u,n,n,n,n
COc1ccc(CCNC(=O)CN2C(=O)NC3(CCCCC3)C2=O)cc1,n,x,x,x,x,x,x,x,x,x,x
COP(=O)(OC)C(Nc1ccc(Cl)cc1)c1ccccc1 (stereo not drawn),n,n,n,n,n,x,x,x,x,x,x
Oc1ccccc1CNc1cccc2cccnc12,n,6.3µM,n,45,n,62,n,n,n,n,n
CO[C@@H]1/C=C\CC(=O)N[C@@H](C)C(=O)OC[C@@H](OC)[C@H](C)CCCC(=O)OC[C@H]1C,x,n[12.9 µM],x,x,x,x,x,x,x,x,x
COc1ccc(NN=Nc2nc3c([nH]2)c(=O)n(C)c(=O)n3C)cc1,u,18µM,n,40,18µM,84,u,n,13µM,u,u
COc1ccc(-c2cc(=O)[nH]c(=S)[nH]2)cc1,n,16µM,n,n,x,n,u,n,n,n,n
O=S(=O)(c1ccc(F)cc1)N1CCN(CC(O)COc2ccccc2F)CC1 (stereo not drawn),n,28µM,n,n,n,n,u,n,n,n,n
CC1C=CCCOC1c1ccccc1 (stereo not drawn),x,n[12.9 µM],x,x,x,x,x,x,x,x,x
COc1ccc2[nH]c(=S)[nH]c2c1,n,7.1µM,n,n,n,n,n[10.4 µM],n,n,n,n
CCN(CC)S(=O)(=O)c1ccc(C(=O)Nc2nnc(CSC)o2)cc1,n,16µM,n,n,n,n,18µM,n,n,n,n
O=C(CCc1ccccc1)N(Cc1cccnc1)c1nc2c(F)cc(F)cc2s1,n[15.4 µM],x,x,x,n,x,x,x,x,x,x
Cc1c(C#N)c(O)n(CCO)c(=O)c1N=Nc1ccc2c(c1)COC2=O,n,20µM,n,27,n,n,u,n,u,n,n
COc1ccc(C(=O)Nc2cc(C)nn2-c2nc3ccccc3[nH]2)c(OC)c1,n,18µM,n,20,n,n,n,u,n,n,n
CN(C)C(CNC(C(=O)Nc1ccc([N+](=O)[O-])cc1Br)c1ccccc1)c1ccccc1 (stereo not drawn),n,20µM,n,n,n,n,n[10.4 µM],n,n,n,n
COC(=O)COc1cccc(NC(=O)COc2ccccc2)c1,n,n,n,n,n,n,x,x,x,x,x
Cn1c(=O)c2sccc2n2c(CCC(=O)Nc3ccc(F)cc3)nnc12,n,x,x,x,n,x,x,x,x,x,x
Cc1onc(-c2c(Cl)cccc2Cl)c1NC(=O)NNc1ccccc1,n,n,n,n,n,n,x,x,x,x,x
CCOc1cc(C=O)cc(N=Nc2cccc([N+](=O)[O-])c2)c1O,n,13µM,n,n,u,n,u,n,n,n,n
SMILES,TbPYK inhibitor,Giardia FBPA inh-1,LmPK inhibitor,Cycloheximide cs,Sm TGR block,Shiga inhibitor,Giardia growth,Mammal cell tox,Giardia FBPA inh-2,Rabbit aldolase,GAPDH coupling
COc1ccc(CCNC(=O)c2csc3c2CCCCC3)c(OC)c1,n,x,x,x,n,x,x,x,x,x,x
CC(=O)c1ccc(N=Nc2c(C)[nH]n(-c3ccccc3)c2=O)cc1,n,7.1µM,n,n,n,n,u,n,n,n,n
Cc1nnc(N/N=C\c2ccc(-c3cccc(C(=O)O)c3)o2)n1N,n,8.9µM,n,n,n,n,n,n,u,u,u
COc1ccc(-n2c(=S)[nH]c3[nH]ncc3c2=O)cc1,u,18µM,n,n,n,n,n[10.4 µM],n,n,n,n
CC1=CC(=C(c2ccc(N)cc2)c2ccc(N)cc2)C=CC1=N,n,x,x,x,x,x,x,x,x,x,x
CCNC(=S)N/N=C(\C)c1ccco1,n,18µM,n,n,u,n,n,n,n,n,n
Cc1nc(NC(=O)CN2CCCCC2)sc1C(=O)N(C)C,n,3.2µM,n,n,n,n,n,n,n,n,n
Cc1cc(C)cc(NC(=O)c2cc(S(=O)(=O)N3CCCC3)ccc2F)c1,n,x,x,x,n,x,x,x,x,x,x
CCN(CC)c1ccc(C=C2C(=O)NC(=S)NC2=O)cc1,u,14µM,n,n,16µM,n,14µM,n,n,n,n
CC(C)c1ccc(S(=O)(=O)/N=C2\C=C(NS(=O)(=O)c3ccccc3)C(=O)c3ccccc32)cc1,n,u,n,n,u,n,x,x,x,x,x
Cc1cc(C(=O)Nc2ccccc2C)on1,n,n,n,n,n,n,x,x,x,x,x
CCN(CC)S(=O)(=O)c1cccc(C(=O)N/N=C/c2ccccn2)c1,n,18µM,n,33,n,n,n,n,n,n,n
Cc1cc(C(N)=O)nn1-c1c(Cl)cc(Cl)cc1Cl,n,n,n,n,n,n,x,x,x,x,x
COC(=O)c1ccc(NCCC(=O)O)cc1,n,n,n,n,n,n,x,x,x,x,x
COc1cc(C(=O)O/N=C2\C=CC(=O)C=C2C)cc(OC)c1OC,n,4µM,n,n,3.2µM,n,n,u,28µM,32µM,32µM
CC1CCC(C(=O)NC(C(=O)OCC(=O)c2ccc(Br)cc2)C(C)C)CC1 (stereo not drawn),n,x,x,x,n,x,x,x,x,x,x
COc1ccc(OCC(O)CN2C(=O)c3ccccc3C2=O)cc1 (stereo not drawn),n,n,n,n,n,n,x,x,x,x,x
C=CCc1cc(OC)ccc1OCCCCn1cncn1,n,32µM,n,n,u,n,u,n,n,n,n

# Screens from PubChem BioAssay.
